Experimental data: PubChem BioAssay
“And” between values parts separate entries of the source, which are not always exact repeats. Equal entries are not always repeated. The source made the active and inactive calls.

Key:
[1] = binders of probe aFSTL3 on microarray, primary screen, stem cell growth factor project, biochemical, small-molecule microarray, fluorescence 635/667 (AID 1064); conditions: higher = more signal;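 further: measures binding of the biotinylated anti-FSTL3 antibody to printed compounds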
[2] = binders from COS7 lysate, DM2A8 probe, primary screen, torsin A project, cell lysate, small-molecule microarray, fluorescence 635/667 (AID 1065); conditions: higher = more signal, COS7 lysate expressing mutant human TOR1A
[3] = binders of probe aFGF2 on microarray, primary screen, stem cell growth factor project, biochemical, small-molecule microarray, fluorescence 635/667 (AID 1067); conditions: higher = more signal;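 further: measures binding of biotinylated aFGF2 protein to printed compounds on slides; z-score merges feature fluorescence and signal-to-noise across triplicate slides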
[4] = binders of probe aFGF10 on microarray, primary screen, stem cell growth factor project, biochemical, small-molecule microarray, fluorescence 635/667 (AID 1071); conditions: higher = more signal;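 further: score merges 667 nm spot intensity and signal to noise from triplicate slides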
[5] = biological target: Neurogenic locus notch homolog protein 2 (Homo sapiens) (UniProt Q04721); experiment: Notch2 binders on small-molecule microarrays, primary screen, biochemical, small-molecule microarray, 635 nm fluorescence, stem cell growth factors (AID 1073); conditions: Notch2 binding, higher = more signal
Neurogenic locus notch homolog protein 2 (Homo sapiens), sequence (Q04721 whole entry, looked up, canonical isoform): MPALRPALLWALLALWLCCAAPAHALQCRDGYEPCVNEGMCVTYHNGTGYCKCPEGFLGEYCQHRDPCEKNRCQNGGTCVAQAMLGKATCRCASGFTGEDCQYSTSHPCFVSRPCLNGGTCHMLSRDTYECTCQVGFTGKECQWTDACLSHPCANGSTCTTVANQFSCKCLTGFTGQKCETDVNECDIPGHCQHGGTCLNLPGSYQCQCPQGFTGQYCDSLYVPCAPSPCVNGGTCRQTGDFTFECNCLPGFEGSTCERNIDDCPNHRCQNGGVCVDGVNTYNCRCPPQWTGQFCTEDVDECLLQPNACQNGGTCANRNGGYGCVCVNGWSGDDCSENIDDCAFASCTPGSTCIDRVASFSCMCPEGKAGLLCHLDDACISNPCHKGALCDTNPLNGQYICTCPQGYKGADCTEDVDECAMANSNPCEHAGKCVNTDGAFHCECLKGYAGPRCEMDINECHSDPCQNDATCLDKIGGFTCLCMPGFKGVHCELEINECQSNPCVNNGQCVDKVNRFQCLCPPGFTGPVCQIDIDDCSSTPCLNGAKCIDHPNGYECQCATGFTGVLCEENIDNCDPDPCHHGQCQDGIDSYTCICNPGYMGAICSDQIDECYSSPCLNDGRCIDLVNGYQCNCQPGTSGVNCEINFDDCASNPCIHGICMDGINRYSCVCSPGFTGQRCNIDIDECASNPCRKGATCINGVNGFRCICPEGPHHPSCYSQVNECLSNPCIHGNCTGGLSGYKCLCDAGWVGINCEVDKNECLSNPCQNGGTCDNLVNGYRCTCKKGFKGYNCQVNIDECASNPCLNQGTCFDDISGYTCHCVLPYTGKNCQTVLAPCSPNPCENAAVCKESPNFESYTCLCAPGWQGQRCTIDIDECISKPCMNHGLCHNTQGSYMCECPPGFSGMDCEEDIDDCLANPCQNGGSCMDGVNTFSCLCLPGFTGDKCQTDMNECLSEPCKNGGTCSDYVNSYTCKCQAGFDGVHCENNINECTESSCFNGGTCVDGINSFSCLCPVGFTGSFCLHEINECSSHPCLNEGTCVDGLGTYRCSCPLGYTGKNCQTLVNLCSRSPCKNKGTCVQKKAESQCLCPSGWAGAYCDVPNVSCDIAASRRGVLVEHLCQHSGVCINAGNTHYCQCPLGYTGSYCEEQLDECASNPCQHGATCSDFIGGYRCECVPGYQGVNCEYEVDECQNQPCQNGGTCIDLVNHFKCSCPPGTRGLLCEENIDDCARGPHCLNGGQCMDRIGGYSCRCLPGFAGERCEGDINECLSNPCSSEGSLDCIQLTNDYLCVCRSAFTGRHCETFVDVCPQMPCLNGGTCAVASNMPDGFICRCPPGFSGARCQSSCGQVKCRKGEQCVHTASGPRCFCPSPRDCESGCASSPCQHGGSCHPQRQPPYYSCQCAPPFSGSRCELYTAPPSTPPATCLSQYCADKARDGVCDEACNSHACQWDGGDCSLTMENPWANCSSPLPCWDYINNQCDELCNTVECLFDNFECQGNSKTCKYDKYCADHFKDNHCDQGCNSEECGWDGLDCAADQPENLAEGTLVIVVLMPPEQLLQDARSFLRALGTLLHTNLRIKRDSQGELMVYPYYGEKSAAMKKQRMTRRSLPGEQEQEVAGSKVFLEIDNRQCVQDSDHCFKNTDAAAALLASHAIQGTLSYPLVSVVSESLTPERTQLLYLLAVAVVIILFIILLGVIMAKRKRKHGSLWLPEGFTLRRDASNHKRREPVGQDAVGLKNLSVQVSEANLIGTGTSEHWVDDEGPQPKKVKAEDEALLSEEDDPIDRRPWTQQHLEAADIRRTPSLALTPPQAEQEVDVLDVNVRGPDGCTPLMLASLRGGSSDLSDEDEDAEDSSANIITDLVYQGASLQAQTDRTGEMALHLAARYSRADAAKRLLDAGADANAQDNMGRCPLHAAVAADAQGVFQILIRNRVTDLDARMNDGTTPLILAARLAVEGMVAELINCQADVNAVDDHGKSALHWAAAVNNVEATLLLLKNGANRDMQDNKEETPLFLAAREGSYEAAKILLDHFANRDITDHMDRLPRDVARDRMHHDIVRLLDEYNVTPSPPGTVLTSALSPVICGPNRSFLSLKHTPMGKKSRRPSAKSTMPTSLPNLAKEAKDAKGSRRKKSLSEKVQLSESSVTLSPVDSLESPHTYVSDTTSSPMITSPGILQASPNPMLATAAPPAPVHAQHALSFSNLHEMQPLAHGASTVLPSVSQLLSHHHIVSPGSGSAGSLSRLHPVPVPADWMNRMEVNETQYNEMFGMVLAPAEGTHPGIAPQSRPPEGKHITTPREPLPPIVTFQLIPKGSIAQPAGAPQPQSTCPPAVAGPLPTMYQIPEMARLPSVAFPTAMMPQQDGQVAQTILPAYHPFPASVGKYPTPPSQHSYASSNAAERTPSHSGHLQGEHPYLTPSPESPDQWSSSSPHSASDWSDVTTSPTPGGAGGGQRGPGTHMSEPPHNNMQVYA

[6] = biological target: Pro-neuregulin-1, membrane-bound isoform (Homo sapiens) (UniProt Q02297); experiment: NRG1 binders on small-molecule microarrays, primary screen, psychiatric disease protein project, biochemical, small-molecule microarray, fluorescence 635/667 (AID 1075); conditions: NRG1 binding, 635 nm fluorescence, higher = more signal;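 further: score combines 667 nm spot fluorescence with signal to noise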
Pro-neuregulin-1, membrane-bound isoform (Homo sapiens), sequence (Q02297 whole entry, looked up, the tested form may be a part, canonical isoform): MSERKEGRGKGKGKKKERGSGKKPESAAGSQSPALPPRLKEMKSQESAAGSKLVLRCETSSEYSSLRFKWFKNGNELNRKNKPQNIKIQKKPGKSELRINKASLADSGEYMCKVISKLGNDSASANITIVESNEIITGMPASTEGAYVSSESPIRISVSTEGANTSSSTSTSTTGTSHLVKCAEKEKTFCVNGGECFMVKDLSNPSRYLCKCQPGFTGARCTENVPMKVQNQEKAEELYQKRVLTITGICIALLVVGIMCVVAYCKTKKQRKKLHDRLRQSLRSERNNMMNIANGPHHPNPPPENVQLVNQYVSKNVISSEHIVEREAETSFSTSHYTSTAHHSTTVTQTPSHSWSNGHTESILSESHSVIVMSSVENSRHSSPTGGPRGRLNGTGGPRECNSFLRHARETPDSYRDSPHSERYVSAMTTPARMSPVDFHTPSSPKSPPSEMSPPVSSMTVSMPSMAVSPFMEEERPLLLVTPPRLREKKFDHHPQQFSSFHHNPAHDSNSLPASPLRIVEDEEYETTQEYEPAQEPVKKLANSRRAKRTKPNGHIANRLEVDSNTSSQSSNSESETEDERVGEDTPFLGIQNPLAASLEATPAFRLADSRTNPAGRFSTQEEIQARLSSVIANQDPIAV

[7] = system: Neuregulin-1 EGF-like domain; experiment: binders of neuregulin-1 EGF-like domain, primary screen, biochemical, small-molecule microarray, 635 nm fluorescence (AID 1081); conditions: small-molecule microarray binding, higher = more signal;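 further: binding of the protein to compounds printed on small-molecule microarray slides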
[8] = FRG1 promoter luciferase signal modulators, primary screen, FRG1 inhibition for FSHD, cell-based, C2C12 myotubes, firefly/Renilla luciferase, luminescence (AID 1084); conditions: higher = more signal, called active from +8 up or from −8 down
[9] = binders of probe aFST on microarray, primary screen, stem cell growth factor project, biochemical, small-molecule microarray, fluorescence 635/667 (AID 1086); conditions: higher = more signal;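 further: score merges 667 nm fluorescence with signal-to-noise of each printed compound spot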
[10] = binders of probe aHhip on microarray, primary screen, stem cell growth factor project, biochemical, small-molecule microarray, fluorescence 635/667 (AID 1087); conditions: higher = more signal;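 further: score merges spot fluorescence at 667nm with spot signal to noise ratio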

Row | SMILES | composite z-score [1] | composite z-score [2] | composite z-score [3] | composite z-score [4] | composite z-score [5] | composite z-score [6] | composite z-score [7] | z-score [8] | composite z-score [9] | composite z-score [10]
1 | C[C@@H]1CC[C@H]2C(=O)NC[C@@H](O)CN2[C@H]1c1ccc(Br)cc1 | -0.194 and -0.181 | 0.332 and 0.0997 | -0.116 and -0.134 | 0.23 and 0.0389 | -0.556 and -0.244 | 0.229 and -0.138 | 0.693 and 0.72 | 0.674 (inactive) and -0.078 (inactive) | -0.304 and 0.127 | -0.3 and -0.134
2 | C=CCN(C(=O)C1N(C(C)(C)CO)C(=O)C2C(C(=O)O)C3C=CC21O3)c1ccc(OC)cc1 (stereo not given) | 1.84 and 1.41 | -1.16 and -1.03 | -0.237 and -0.195 | -1.49 and -0.243 | -1.71 and -1.79 | -0.16 and -1.32 | 0.493 and -0.364 | 1.63 (inactive) and -0.0127 (inactive) | -0.898 and -1.25 | -0.169 and -0.204
3 | COCn1c2ccccc2c2nnc(C(C)=O)nc21 | -0.401 and -0.253 | 0.416 and -0.0491 | -0.108 and -0.112 | 0.111 and 0.226 | -0.0995 and 0.194 | -0.325 and -0.146 | -0.29 and -0.548 | 0.51 (inactive) and 0.697 (inactive) | 0.252 and -0.0637 | -0.0994 and 0.0515
4 | CCN1C(=O)[C@H]2[C@H]3[C@H](O)[C@H](O)CC(=NNC(=O)OCc4ccc(OC)cc4)[C@H]3CC[C@H]2C1=O | 2.2 | 0.349 | -0.0775 | 0.284 | -0.0863 | -0.116 | -0.222 | -0.0988 (inactive) | 1.03 | -0.0482
5 | C=CCN(Cc1ccccc1)C(=O)C1N(c2c(Cl)cccc2CO)C(=O)C2C(C(=O)O)C3C=CC21O3 (stereo not given) | 1.77 and 1.95 | -1.28 and -0.799 | -0.176 and -0.166 | -1.74 and -0.702 | -2.4 and -2.37 | -1.18 and -0.797 | -0.822 and -0.464 | -1.05 (inactive) and 1.16 (inactive) | -0.877 and -0.563 | -0.418 and -0.137
6 | C=CCN(CCCC)C(=O)C1N(CCOCCO)C(=O)C2C(C(=O)O)C3C=CC21O3 (stereo not given) | 0.398 and 0.725 | -1.98 and -0.776 | -0.209 and -0.116 | -1.13 and -0.467 | -1.17 and -2.39 | 1.64 and -0.729 | 1.61 and 1.51 | 0.75 (inactive) and 0.0827 (inactive) | -0.792 and -1.02 | -0.169 and -0.306
7 | C=C[C@@H](OC)[C@H](O)c1ccc(OC)c(O)c1 | -0.407 and 0.724 | 0.415 and -0.675 | 0.177 and -0.175 | 0.0573 and -1.49 | 0.113 and -0.602 | -0.44 and -0.559 | 0.225 and -0.758 | 0.0163 (inactive) and -0.152 (inactive) | -0.209 and -0.844 | -0.0994 and -0.296
8 | C=CCN(CCCC)C(=O)C1N(c2c(Cl)cccc2CO)C(=O)C2C(C(=O)O)C3C=CC21O3 (stereo not given) | 1.38 and 0.489 | -0.331 and -0.392 | -0.247 and -0.307 | -0.842 and -1.3 | -1.17 and -1.13 | -0.909 and 0.0849 | -0.981 and 0.374 | 0.183 (inactive) and -0.987 (inactive) | -0.931 and -0.719 | -0.412 and -0.323
9 | C=CCN(Cc1ccccc1)C(=O)C1N(CCCCCCO)C(=O)C2C(C(=O)O)C3C=CC21O3 (stereo not given) | 1.09 and 1.2 | -1.16 and -1.37 | -0.236 and -0.323 | -1.2 and -1.78 | -1.18 and -1.23 | 0.614 and 0.705 | 1.41 and 1.4 | 0.639 (inactive) and -0.331 (inactive) | -0.841 and -0.708 | -0.5 and -0.204
10 | CO[C@H]1COC(=O)CC=C[C@@H](C)COC(=O)[C@H](CCSC)NC(=O)CC=C[C@@H]1C | -0.638 and -0.893 | 2.71 and 2.84 | 0.561 and -0.386 | -0.174 and -0.853 | -0.375 and -0.583 | -0.591 and -1.25 | 1.01 and 0.444 | -0.172 (inactive) and -0.845 (inactive) | 0.536 and 0.0907 | 0.12 and -0.154
11 | O=C1C[C@]2(c3ccc([N+](=O)[O-])cc3)C(=O)N(Cc3ccccc3)c3cc(CO)ccc3[C@H]2N1C1CCCCC1 | -0.391 and -0.0715 | 0.0304 and -0.0759 | -0.145 and 0.103 | -0.416 and 0.208 | 0.168 and 0.853 | -0.183 and 0.819 | 1.25 and 1.12 | -0.0521 (inactive) and 0.981 (inactive) | -0.0791 and -0.129 | -0.185 and 1.38
12 | CC[C@@H]1C(Sc2ccccc2)C(C(=O)O)[C@H](c2ccc(C)cc2)N1S(=O)(=O)c1ccc(C)cc1 (stereo not given in full) | 0.249 and -0.499 | 0.364 and -0.0981 | 0.0013 and 0.166 | 0.579 and 0.288 | 1.56 and 1.12 | 1.82 and 1.91 | 1.39 and 1.2 | -3.66 (inactive) and -3.89 (inactive) | 0.254 and 1.05 | -0.179 and -0.0994
13 | C=CCN(C(=O)C1N(CCOCCO)C(=O)C2C(C(=O)O)C3C=CC21O3)C(C)(C)C (stereo not given) | 0.977 and 0.412 | -0.768 and -0.863 | -0.25 and -0.262 | -1.82 and -1.11 | -2.44 and -1.36 | -0.774 and -0.717 | -0.643 and -0.383 | 0.97 (inactive) and -0.383 (inactive) | -1.09 and -1.91 | -0.175 and 0.0156
14 | C=CCN(C(=O)C1N(C(C)(C)CO)C(=O)C2C(C(=O)O)C3C=CC21O3)C(C)(C)C (stereo not given) | 0.974 and 1.67 | -1.54 and -0.705 | -0.232 and -0.112 | -1.48 and 0.207 | -2.19 and -1.87 | -0.396 and 0.389 | 0.154 and 1.46 | 0.198 (inactive) and -0.0048 (inactive) | -1.37 and -1.24 | -0.427 and -0.0994
15 | C=CCN(CCCC)C(=O)C(c1cccs1)N(CCOCCO)C(=O)/C=C\C(=O)O (stereo not given) | 0.673 and -0.0069 | 0.878 and 0.902 | -0.208 and -0.23 | -1.36 and 0.428 | -1.8 and -0.746 | 1.34 and 0.823 | 0.903 and 0.941 | -1.65 (inactive) and -0.784 (inactive) | -0.496 and -0.114 | -0.134 and -0.236
16 | O=C(NN=C1C[C@@H](O)[C@@H](O)[C@@H]2[C@@H]3C(=O)N(Cc4ccc5c(c4)OCO5)C(=O)[C@@H]3CC[C@H]12)OCc1ccccc1 | -0.196 | 1.64 | -0.025 | -0.348 | 0.64 | -1.21 | -1.43 | -0.0282 (inactive) | 0.965 | -0.387
